# Active and inactive are the calls of the source. Unless noted, how the calls were made is not given here.
# Legend:
# [1] = A549 cell viability effects, profiling panel, calcein-AM fluorescence, 48 h, basal (AID 1162); settings: higher = more signal; further: test concentration not given here
# [2] = adipocyte viability effects, profiling panel, cell-based, 3T3-L1 adipocytes, calcein-AM fluorescence, 48 h, basal (AID 1163); settings: 3T3-L1 adipocytes viability, higher = more signal; further: test concentration not given here
# [3] = HepG2 cell viability effects, profiling panel, calcein-AM fluorescence, 48 h, basal (AID 1164); settings: higher = more signal; further: test concentration not given here
# [4] = MM1S cell viability effects, profiling panel, calcein-AM fluorescence, 48 h, basal (AID 1165); settings: higher = more signal;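 further: viability of MM1S multiple myeloma cells under basal unstimulated conditions; test concentration not given here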
# [5] = basal RPMI8226 viability, no added stimulus, profiling panel, cell-based, calcein-AM fluorescence, 48 h, PK04 Diversity Set (AID 1166); settings: RPMI8226 myeloma viability, higher = more signal;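 further: cells grown under basal conditions without added stimulus; test concentration not given here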
# [6] = basal HepG2 mitochondrial membrane potential changes, profiling panel, cell-based, JC-1 fluorescence, 24 h, 100 nL compound (AID 1167); settings: higher = more signal; further: test concentration not given here
# [7] = basal 3T3-L1 adipocyte mitochondrial potential changes, profiling panel, cell-based, JC-1 fluorescence, 3T3-L1 adipocytes, 24 h, 100 nL compound (AID 1168); settings: JC-1 mitochondrial fluorescence, higher = more signal, called active from +8 up or from −8 down; further: test concentration not given here
# [8] = basal RPMI8226 mitochondrial membrane potential changes, profiling panel, cell-based, JC-1 fluorescence, 24 h, 100 nL compound (AID 1169); settings: RPMI8226 myeloma, JC-1 mitochondrial potential fluorescence, higher = more signal; further: test concentration not given here
# [9] = basal MM1S mitochondrial membrane potential changes, profiling panel, cell-based, JC-1 fluorescence, 24 h, 100 nL compound (AID 1170); settings: higher = more signal; further: test concentration not given here
# [10] = A549 lung cancer cell viability effects, profiling panel, resazurin fluorescence, 24 h, PK04 Diversity Set (AID 1171); settings: higher = more signal, called active from +8 up or from −8 down; further: test concentration not given here
# [11] = HepG2 liver cancer cell viability effects, profiling panel, resazurin fluorescence, 24 h, PK04 Diversity Set (AID 1172); settings: higher = more signal; further: test concentration not given here
# [12] = basal S. cerevisiae growth modulation, no modifier, primary screen, OD600, strain BY4716, 24 h, basal condition (AID 1173); settings: OD600, 24 h, higher = more signal, called active from +8 up or from −8 down
# [13] = MM1S myeloma cell viability, profiling panel, resazurin fluorescence, basal, 24 h, PK04 Diversity Set (AID 1174); settings: higher = more signal, called active from +8 up or from −8 down;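 further: MM1S multiple myeloma cell line; test concentration not given here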
# [14] = target: Dihydroorotate dehydrogenase (quinone), mitochondrial (Plasmodium falciparum (isolate 3D7)) (UniProt Q08210); test: PfDHODH enzyme inhibitors, primary screen, biochemical, C-terminal His tag, absorbance 600 nm (AID 1175); settings: DCIP absorbance 600 nm, higher = more signal, called active from +8 up or from −8 down;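 further: recombinant parasite enzyme with a five histidine tag at its C terminus; test concentration not given here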
# [15] = P. aeruginosa biofilm formation inhibitors, primary screen, strain PAO1, LB-PBS medium, absorbance 600 nm (AID 1176); further: test concentration not given here; settings: P. aeruginosa PAO1 growth/biofilm, A600, 12 h; higher = more signal
# [16] = S. cerevisiae RM11-1a growth modifiers, primary screen, strain RM11-1a, OD600, basal, 24 h (AID 1177); settings: OD600, 24 h, higher = more signal, called active from +8 up or from −8 down;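 further: cultures grown under basal conditions with no added stressor; test concentration not given here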
# [17] = E. coli acrAB mutant growth effects, primary screen, E. coli filamentation inducers, strain DRC39, OD650, 24 h (AID 1178); settings: higher = more signal, called active from +8 up or from −8 down;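 further: growth measured as culture turbidity by optical density at 650 nm; test concentration not given here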
# [18] = E. coli acrAB mutant growth effects, primary screen, E. coli filamentation inducers, strain DRC39, OD650, 48 h (AID 1179);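 further: screen aims at cell division blockers that make cells filament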; settings: E. coli DRC39 delta-acrAB growth, higher = more signal, called active from +8 up or from −8 down
# [19] = RPMI8226 myeloma cell viability, profiling panel, resazurin fluorescence, basal, 24 h, PK04 Diversity Set (AID 1180); settings: higher = more signal;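 further: RPMI8826 multiple myeloma cell line at 5000 cells per well; test concentration not given here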
# [20] = target: E3 ubiquitin-protein ligase XIAP (Homo sapiens) (UniProt P98170); test: XIAP binders, primary screen, biophysical, small-molecule microarray, fluorescence 635 nm (AID 1181); settings: small-molecule microarray binding, higher = more signal;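 further: score merges 667 nm emission and signal to noise over triplicate slides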
# Sequence of E3 ubiquitin-protein ligase XIAP (Homo sapiens) (P98170 whole entry, looked up): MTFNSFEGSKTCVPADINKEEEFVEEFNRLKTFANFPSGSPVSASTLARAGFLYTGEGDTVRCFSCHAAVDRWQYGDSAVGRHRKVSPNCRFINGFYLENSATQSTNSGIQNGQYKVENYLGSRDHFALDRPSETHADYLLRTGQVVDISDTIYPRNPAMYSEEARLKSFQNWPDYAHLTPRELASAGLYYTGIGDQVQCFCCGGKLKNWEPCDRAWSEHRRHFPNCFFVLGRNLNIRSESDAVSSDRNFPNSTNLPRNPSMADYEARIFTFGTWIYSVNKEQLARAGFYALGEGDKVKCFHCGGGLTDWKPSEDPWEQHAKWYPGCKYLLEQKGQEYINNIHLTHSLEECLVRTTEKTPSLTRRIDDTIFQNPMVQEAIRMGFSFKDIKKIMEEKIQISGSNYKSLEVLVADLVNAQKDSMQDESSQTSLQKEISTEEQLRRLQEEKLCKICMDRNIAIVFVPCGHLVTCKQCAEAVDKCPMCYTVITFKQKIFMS
# Sequence of Dihydroorotate dehydrogenase (quinone), mitochondrial (Plasmodium falciparum (isolate 3D7)) (Q08210 whole entry, looked up): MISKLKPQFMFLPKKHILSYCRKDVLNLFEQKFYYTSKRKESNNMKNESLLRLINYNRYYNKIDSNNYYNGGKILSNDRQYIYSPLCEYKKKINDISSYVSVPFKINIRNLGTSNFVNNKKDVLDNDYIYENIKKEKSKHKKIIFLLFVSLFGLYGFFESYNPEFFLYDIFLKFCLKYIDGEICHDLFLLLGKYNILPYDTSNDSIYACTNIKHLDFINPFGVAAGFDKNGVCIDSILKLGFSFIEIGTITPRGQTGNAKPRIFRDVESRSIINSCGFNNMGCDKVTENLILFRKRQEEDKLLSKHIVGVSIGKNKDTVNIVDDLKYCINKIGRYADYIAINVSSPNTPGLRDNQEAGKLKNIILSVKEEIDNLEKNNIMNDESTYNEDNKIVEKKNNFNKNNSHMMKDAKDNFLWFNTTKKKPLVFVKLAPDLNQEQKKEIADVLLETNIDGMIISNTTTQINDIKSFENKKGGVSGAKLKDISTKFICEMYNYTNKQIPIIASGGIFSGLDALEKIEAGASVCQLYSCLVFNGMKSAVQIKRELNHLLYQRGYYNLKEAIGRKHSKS
SMILES,z-score [1],z-score [2],z-score [3],z-score [4],z-score [5],z-score [6],z-score [7],z-score [8],z-score [9],z-score [10],z-score [11],z-score [12],z-score [13],composite z-score [14],z-score [15],z-score [16],z-score [17],z-score [18],z-score [19],composite z-score [20]
COC(=O)c1c2oc(c1C(=O)OC)C(=O)N(Cc1ccccc1)Cc1cn(nn1)C[C@H](Cc1ccccc1)NC(=O)N[C@H](CO)CC2,2.05,0.92,0.377,1.18,1.75,1.9,-0.397 (inactive),-0.201,-0.62,1.27 (inactive),1.18,-1.78 (inactive),0.312 (inactive),-0.519 (inactive),0.231 (inactive),-1.38 (inactive),1.33 (inactive),1.89 (inactive),1.16,0.725
CCOC(=O)C1=CC[C@@H](c2ccccc2C(F)(F)F)N(S(=O)(=O)c2ccc(C)cc2)[C@H]1c1ccc(C#N)cc1,-0.711,-0.842,-0.326,-0.509,-0.214,-1.02,-0.544 (inactive),0.801,-0.81,-0.035 (inactive),-0.0666,1.02 (inactive),-1.39 (inactive),-0.0408 (inactive),1.01 (inactive),-0.171 (inactive),-0.534 (inactive),0.312 (inactive),-0.823,-0.0172
Cc1ccc(S[C@]2(C(=O)NCC(F)(F)F)CC(=O)N(Cc3ccccc3C(F)(F)F)[C@@H]2c2ccc(CO)cc2I)cc1,1.45,-0.438,0.707,-1.56,-1.71,0.16,0.0898 (inactive),-0.597,-2.22,0.328 (inactive),0.719,-3.66 (inactive),-2.62 (inactive),0.196 (inactive),-0.0623 (inactive),-1.21 (inactive),0.506 (inactive),1.21 (inactive),-1.15,0.531
O=C1N(Cc2ccccc2)c2ccccc2[C@@H]2OC(c3ccc(OCCCO)cc3)=N[C@]12Cc1ccccc1,-1.43,1.24,-1.98,-3.26,-4.42,-1.11,0.983 (inactive),-1.37,-0.884,-1.72 (inactive),-0.408,-0.87 (inactive),-3.68 (inactive),1.07 (inactive),1.25 (inactive),2.06 (inactive),1.29 (inactive),0.259 (inactive),-2.78,-0.0749
O=c1n(-c2ccccc2)c(=O)n2n1CC(COc1ccccc1)=C([C@H](O)CCc1ccccc1)[C@@H]2CO,-0.0498,0.725,0.787,-1.44,-2.34,-1.2,0.0027 (inactive),0.0482,-1.98,-0.962 (inactive),-0.633,-2.28 (inactive),-0.83 (inactive),-1.09 (inactive),-0.0126 (inactive),-3.02 (inactive),1.24 (inactive),0.395 (inactive),-0.0454,-0.472
CCCCCCCCCCC(O)C1C=CC2C(=O)N(C)C(=O)C2N1NC(=O)OC(C)(C)C (stereo not given),-3.85,0.0766,-5.09,-3.91,-4.14,-3.31,-0.464 (inactive),-0.946,-2.37,-3.67 (inactive),-5.01,-5.22 (inactive),-4.74 (inactive),1.1 (inactive),0.0337 (inactive),1.05 (inactive),-0.235 (inactive),-1.45 (inactive),-5.64,0.109
N#Cc1ccc(NN2C(C(O)c3ccc(F)cc3)C=CC3C(=O)N(c4ccccc4)C(=O)C32)cc1 (stereo not given),-0.518,-0.877,0.211,-0.453,-1.33,-1.58,-0.311 (inactive),0.321,0.153,0.133 (inactive),-0.587,-0.0167 (inactive),-0.388 (inactive),0.37 (inactive),0.695 (inactive),0.222 (inactive),-1.06 (inactive),-0.405 (inactive),-0.67,0.0651
CC(C)N1C(=O)c2ccccc2[C@@H](C(=O)NC2CC2)[C@@H]1c1ccc(CO)cc1,0.798,0.774,0.476,-0.0123,0.282,0.507,0.319 (inactive),0.108,0.0665,0.743 (inactive),-0.146,0.164 (inactive),0.224 (inactive),-0.54 (inactive),0.277 (inactive),-0.716 (inactive),0.0426 (inactive),-0.452 (inactive),0.417,0.163
CN1C(=O)C2C=CC(C(O)c3cccc(O)c3)N(Nc3ccccc3)C2C1=O (stereo not given),-0.501,-0.58,-0.333,-1.58,-1.67,-0.579,0.548 (inactive),-0.419,-0.179,0.0494 (inactive),0.0748,0.655 (inactive),-0.462 (inactive),0.613 (inactive),-0.159 (inactive),0.837 (inactive),-1.32 (inactive),-0.17 (inactive),-2.48,-0.0812
